The list is not random: actives were taken first. Their share in the collection is about 32%.
CYP2C9 activ – increases human cytochrome P450 2C9 activity; recombinant CYP2C9, luciferin-H conversion, luminescence; stronger effect = higher value; factor 1 = untreated enzyme, 0 = blocked; activation factor at 5 µM; 96,000 compounds, 1.4% hits; AID 1024; P11712;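 active = activation factor of 2 or more for CYP2C9 at a 5 µM dose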;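 note: 0 = sulfaphenazole-blocked wells and 1 = vehicle-only wells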
Target sequence (P11712 whole entry, looked up): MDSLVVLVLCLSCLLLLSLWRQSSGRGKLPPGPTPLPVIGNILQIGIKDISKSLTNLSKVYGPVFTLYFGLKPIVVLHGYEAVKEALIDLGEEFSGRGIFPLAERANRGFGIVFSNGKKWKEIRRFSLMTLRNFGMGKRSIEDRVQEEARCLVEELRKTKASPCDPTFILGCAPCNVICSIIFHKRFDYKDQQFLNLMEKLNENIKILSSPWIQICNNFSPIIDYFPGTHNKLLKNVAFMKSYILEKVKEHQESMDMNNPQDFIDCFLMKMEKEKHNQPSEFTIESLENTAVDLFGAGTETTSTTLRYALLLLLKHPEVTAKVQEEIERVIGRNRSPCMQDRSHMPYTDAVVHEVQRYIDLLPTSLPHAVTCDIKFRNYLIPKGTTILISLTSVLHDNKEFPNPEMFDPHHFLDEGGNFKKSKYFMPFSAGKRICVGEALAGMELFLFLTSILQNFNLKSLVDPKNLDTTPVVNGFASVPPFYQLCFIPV
PostGolgi ctrl – yeast control strain growth, post-Golgi counter-screen; efflux-deficient yeast background strain, growth absorbance A615, 16 h; inhibition, % at 10 µM; 98,000 compounds, 5% hits; AID 738
CYP2C19 act – cytochrome P450 2C19 (human) activation | P33261 | recombinant CYP2C19, luciferin-H EGE luminescence; stronger effect = higher value; 0 = fully inhibited enzyme, 1 = untreated enzyme | activation factor at 5 µM | 96,000 tested, under 10 active | AID 1025;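 active = activation factor of at least 2 at 5 µM in the primary screen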;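 note: 0 = wells with 2.5 mM tranylcypromine and 1 = vehicle-only wells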
CYP2C9 inhib – human CYP2C9 inhibition. P11712. CYP2C9 Supersomes, luciferin-H conversion, luminescence. inhibition, % at 5 µM. 96,000 compounds, 20% hits. AID 777;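 active = blocking of liver enzyme CYP2C9 beyond about 50% at 5 µM, limit read from the data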
PostGolgi yeast – growth inhibition of a yeast mutant, post-Golgi transport screen; post-Golgi transport phenotypic cell assay; inhibition, % at 10 µM; 98,000 compounds, 0.9% hits; AID 739;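 note: yeast cells grown in 1536-well plates; yeast grown about 18 h at 30C before absorbance read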
CYP2C19 inhib – human CYP2C19 inhibition; P33261; CYP2C19 Supersomes, luciferin-H EGE luminescence, 30 min; inhibition, % at 5 µM; 96,000 compounds, 21% hits;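 active = CYP2C19 inhibition above a set limit at 5 µM in the primary screen, cut at about 50% in these data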;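 note: plate controls were negative control wells for no effect and 2.5 mM tranylcypromine positive control for full effect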
Active calls of the source: *; · = not tested or not shown. Cut-off read from the data, not from the text of the source, unless noted: active = inhibition above about 30%; inactive = the rest.

SMILES | CYP2C9 activ | PostGolgi ctrl | CYP2C19 act | CYP2C9 inhib | PostGolgi yeast | CYP2C19 inhib
CC(=O)c1ccc(N2CCN(C(=O)C3CCCN(S(=O)(=O)c4cnc[nH]4)C3)CC2)cc1 (stereo not given) | 0.9 | 3 | 0.9 | 12 | 3 | 12
CCN1CCN(C(C)C(=O)Nc2c(C)n(C)n(-c3ccccc3)c2=O)CC1 (stereo not given) | 1.1 | 5 | 1.1 | -10 | 4 | -10
COc1cccc(NC(=O)N2CCN(c3ccc(C(F)(F)F)cn3)CC2)c1 | 1 | 12 | 1 | 4 | 0 | -1
CCCCn1c(SCc2ccc(Cl)cc2)nc2c1c(=O)[nH]c(=O)n2C | 0.8 | 17 | 0.8 | 25 | 15 | 19
COc1c(C(C)C)cc(NC(C)=O)cc1C(C)C | 0.7 | 4 | 0.1 | 25 | 1 | 89*
Cc1ccc2c(c1)N(CC(=O)N1CCc3ccccc3C1)C(=O)CO2 | 0.8 | -8 | 0.2 | 25 | 26 | 84*
O=C(CCCn1c(=S)[nH]c2cc3c(cc2c1=O)OCO3)N1CCN(c2ccccc2)CC1 | 0.2 | -1 | 0.8 | 80* | -3 | 21
Cc1ccc(S(=O)(=O)NNC(=O)c2sc3nc(C)cc(C)c3c2-n2cccc2)cc1 | 0 | 28 | 0.2 | 99* | -5 | 81*
CCOC(=O)c1nn(-c2ccccc2C)c(=O)c(C#N)c1C | 0.9 | 5 | 0.4 | 8 | 14 | 65*
CCN1CCN(/C=N/c2nc3c(s2)CCCC3)CC1 | 1.1 | 3 | 1 | -13 | 2 | 4
O=C(CSc1nc2cccnc2n1Cc1ccccc1)NCc1ccco1 | 0.7 | -2 | 0.4 | 31 | 0 | 58*
O=C(NCCN1CCCC1)C1CC(=O)N(C2CCCCC2)C1 (stereo not given) | 1 | 4 | 0.8 | 4 | -5 | 24
CCC1Oc2ccc(C)cc2N(CC(=O)NCc2ccccc2OC)C1=O (stereo not given) | 1.3 | 10 | 0.1 | -29 | -3 | 91*
CCn1c(-c2ccccc2Cl)nn(CC(=O)Nc2cc(Cl)ccc2Cl)c1=S | 0.6 | 27 | 0.1 | 41 | -5 | 89*
c1ccc(-c2ccc(OCCOCCn3cncn3)cc2)cc1 | 0.3 | 44* | 0.1 | 67* | -3 | 95*
COC(=O)c1c(-c2ccc3ccccc3c2)csc1NC(=O)Cc1ccc(OC)c(OC)c1 | 0.2 | 15 | 0.5 | 80* | -1 | 48
CC(NC(=O)Nc1cccc([N+](=O)[O-])c1)(C(F)(F)F)C(F)(F)F | 0.8 | 12 | 0.8 | 20 | 2 | 20
CCOC(=O)C1CCCN(CC(=O)/C=C2/N(C)c3ccccc3C2(C)C)C1 (stereo not given) | 0.8 | 7 | 0.4 | 17 | 9 | 63*
CCN(CCC(=O)Nc1cc(OC)cc(OC)c1)Cc1ccccc1 | 0.9 | 0 | 0.8 | 9 | 6 | 23
CCN(CCO)C(=O)C(c1ccccc1)c1ccccc1 | 0.8 | 0 | 0.8 | 17 | -1 | 22
CCOC(=O)N1CCC(NC(=O)Cn2nc(Cc3ccncc3)c3ccccc3c2=O)CC1 | 0.2 | -4 | 0.4 | 77* | -11 | 55*
CN1CCN(C(=O)c2ccccc2-c2nc(-c3ccc(Cl)cc3)no2)CC1 | 0.4 | 8 | 0.7 | 56* | 1 | 27
O=C(O)c1ccc(-n2c(-c3ccc(Br)cc3)n[nH]c2=S)cc1 | 1.2 | -1 | 1 | -15 | 6 | 2
CCn1c(SCC(=O)Nc2ccc(S(N)(=O)=O)cc2)nnc1-c1cccc(OC)c1 | 0.8 | 10 | 1 | 24 | 3 | 2
CCOC(=O)N1CCN(CC(=O)Nc2c(C(=O)OC)[nH]c3cc(C)ccc23)CC1 | 0.9 | 9 | 1 | 6 | 1 | 2
SMILES | CYP2C9 activ | PostGolgi ctrl | CYP2C19 act | CYP2C9 inhib | PostGolgi yeast | CYP2C19 inhib
Cc1ccc(-c2nc(C3CCCN(S(=O)(=O)c4ccc(C)cc4)C3)no2)cc1 (stereo not given) | 0.4 | 16 | 0.4 | 57* | 2 | 58*
CCN(CC)c1ccc(NC(=O)COC(=O)CCC(=O)c2ccc(F)cc2)cc1 | 1 | 8 | 0.8 | 2 | -6 | 21
CCOc1ccc(N(CC(=O)NCC2CCCO2)S(=O)(=O)c2ccc(Cl)cc2)cc1 (stereo not given) | 0.6 | 4 | 0.1 | 45 | 1 | 88*
Cc1ccc(Oc2ccccc2/C=C2\SC(=O)N(C)C2=O)cc1 | 0.7 | 13 | 0.5 | 32 | 6 | 51*
O=C(c1ccco1)N1CCN(c2ccc(S(=O)(=O)N3CCCC3)cc2)CC1 | 0.9 | 12 | 1.1 | 14 | -6 | -12
Cc1ccc(SCc2[nH]nc3c2C(c2cccnc2)C(C#N)=C(N)O3)cc1 (stereo not given) | 0.2 | 4 | 0.7 | 78* | 5 | 31
O=C(CC1Oc2ccccc2NC1=O)NC1CCCC1 (stereo not given) | 2.4* | 11 | 0.7 | -138 | 15 | 34
CCN1CCN(Cc2ccc(NC(=O)Nc3ccccc3Cl)cc2)CC1 | 0.9 | 4 | 1.1 | 10 | 0 | -10
Clc1ccc(CNc2nc(N3CCOCC3)nc(N3CCOCC3)n2)cc1 | 0.2 | 13 | 0.2 | 75* | 11 | 77*
COc1cc(C2NC(=O)NC(C)=C2C(=O)OCC2CCCO2)ccc1O (stereo not given) | 1 | -7 | 0.9 | -5 | 7 | 9
CC(C)C(NC(=O)COc1ccccc1)C(=O)O (stereo not given) | 1.1 | 1 | 1.1 | -13 | 26 | -7
CCCCCCN1N=C(C)C(C(=O)c2ccc(Cl)cc2)C1=O (stereo not given) | 0.4 | 2 | 1 | 60* | 0 | 1
CN(c1ccc(C(=O)N2CCCCC2)cc1)S(=O)(=O)c1ccccc1 | 0.8 | 15 | 0.9 | 23 | -1 | 13
CC1CCc2cc(F)ccc2N1C(=O)CSc1nnc2c(n1)[nH]c1ccc(F)cc12 (stereo not given) | 0.4 | 5 | 0.2 | 57* | 2 | 77*
Cc1cc(NC(=O)CSc2nnnn2C)n(-c2ccccc2)n1 | 1.1 | 21 | 1.2 | -10 | 18 | -16
COc1ccc(C(C(=O)NC2CCCCC2)N(C(=O)CCCC(=O)Nc2ccccn2)c2ccc3c(c2)OCCO3)cc1 (stereo not given) | 0.7 | 11 | 0.6 | 27 | 3 | 41
CCOCCCNC(=O)c1c(C)c(C(=O)OCC)n(C)c1C | 1.7 | 12 | 0.9 | -69 | 10 | 8
COC(=O)c1ccc(OC(=O)c2ccc(OC)c(OC)c2)c(OC)c1 | 0.9 | 25 | 0.8 | 11 | -8 | 17
CCn1c(SCC(=O)c2ccccc2)nnc1-c1cnccn1 | 1.2 | -1 | 0.5 | -18 | -2 | 54*
CCc1c(C)n([O-])c2c([n+]1=O)CCC2 | 1.1 | 4 | 1 | -7 | 9 | -1

Compound activity (PubChem BioAssay)
